Screens: PubChem BioAssay, several laboratories
PTK2B oligo ant = antagonists of human Pyk2 oligomerization. hit rate 0.83% among 99,000. z-score (the deposit names both 25 µM and 10 µM). AID 1347419. Q293 cells, Pyk2 FERM NanoBiT luminescence; active compounds read low;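 active = Z-score of -3 or lower, scaled per plate to the spread of control and sample wells; inactive = z-score above -3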;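 note: negative z-score means lost luminescence so less FERM oligomerization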
PostGolgi ctrl = growth of the yeast control strain, post-Golgi counter-screen; inhibition, % at 10 µM; hit rate 5% among 98,000; efflux-deficient yeast background strain, growth absorbance A615, 16 h; AID 738
Cav32 inh = blocks human Cav3.2 T-type calcium channel; B-score at 10 µM; Cav3.2-expressing cells, Fluo-4 calcium fluorescence FDSS; active compounds read low; O95180; AID 449739; hit rate 4% among 100,000;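 active = single-dose well whose peak fluorescence ratio is a statistical outlier from its plate by either plate-standardised score or position-corrected B-score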
PostGolgi yeast = growth inhibition of a yeast mutant, post-Golgi transport screen. post-Golgi transport phenotypic cell assay. inhibition, % at 10 µM. hit rate 0.9% among 98,000. AID 739;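 note: yeast cells grown in 1536-well plates; yeast grown about 18 h at 30C before absorbance read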
Numbers without * were called inactive; nt = no result given. A selection: hits, their analogues and other compounds. The true share with any hit is near 8%. Cut-off read from the data, not from the text of the source, unless noted: active = inhibition above about 30%; inactive = the rest.

SMILES	PTK2B oligo ant	PostGolgi ctrl	Cav32 inh	PostGolgi yeast
Clc1cccc(Cl)c1NC1=NCCN1	nt	nt	0.11	nt
O=C(CSc1nnc(Cc2cccs2)n1Cc1ccco1)Nc1cccc(Cl)c1	0.12	2	-3.5	10
COc1ccccc1-n1cnnc1SCC(=O)c1cc(C)n(Cc2cccs2)c1C	0.96	6	-2.7	-9
Cc1nnc(SCC(=O)Nc2sccc2C(N)=O)n1Cc1ccccc1	-0.7	32*	1.3	6
O=C(CN1CCOCC1)Nc1ccc(Oc2ccccc2)cc1	1.4	8	1.6	2
O=C(c1ccc2c(c1)OCCO2)N(c1ccccn1)C1CCCCC1	-0.58	1	1.3	-4
CCOCCc1nnc(NC(=O)C(CC)c2ccccc2)s1 (configuration not stated)	0.72	18	-0.96	6
O=C(NCC1CCCO1)c1ccccc1NC(=O)c1cccc2ccccc12 (configuration not stated)	0.08	3	0.38	-7
COC(=O)c1c(C(=O)OC)c2ccncn2c1Cl	1.5	-8	-0.54	4
CC(C)OC(=O)c1cc2c(ccn2C)n1CC(=O)N1CCC(Cc2ccccc2)CC1	0.09	25	-7.9*	-2
COc1cccc(=O)c2c(C)n(C)c(C)c12	0.09	7	-0.056	-4
COc1cc(OC)c(NC(=O)CS(=O)(=O)Cc2nc(-c3ccc(C)cc3)oc2C)cc1Cl	nt	11	-4.9*	1
COc1ccc(NS(=O)(=O)c2ccc3oc4ccccc4c3c2)cn1	-0.14	47*	-4.1	-3
O=C1N[C@@H](Cc2cn(S(=O)(=O)c3c(F)c(F)c(F)c(F)c3F)c3ccccc23)C(=O)N[C@H]1Cc1ccccc1	nt	nt	0.39	nt
O=C(COC(=O)c1cccc(S(=O)(=O)N2CCOCC2)c1)Nc1nc(-c2ccccc2Cl)cs1	-0.09	-1	-5*	5
CCOc1cc(CNC(=O)CN2C(=O)c3ccccc3S2(=O)=O)ccc1OC	-0.03	8	2	13
Cc1nn(Cc2c(F)c(F)c(F)c(F)c2F)c(C)c1NC(=O)c1cccc(COc2ccc(Cl)cc2)c1	0.08	5	-5.3*	2
CCCC(=O)Nc1nc(C)c(-c2csc(Nc3cc(OC)ccc3OC)n2)s1	nt	16	0.97	3
C=CCn1c(SCn2nnc3ccccc3c2=O)nnc1C1CCCCC1	0.27	32*	-0.34	-7
c1ccc(CSc2nnnn2-c2ccc3c(c2)OCCO3)nc1	-0.55	-1	1.5	4
CCn1ccnc1C(O)c1cccc(OC)c1OC (configuration not stated)	nt	5	1.1	-13
COc1cc(NC(=O)c2ccc3c(c2)OCO3)c2ncccc2c1	-0.07	4	0.84	-4
CC1(C)CC(=O)C(C=NCC2CCN(C(=O)Nc3ccc(Cl)c(Cl)c3)CC2)=C(O)C1	0.64	38*	-3.3*	11
COc1ccc(NC(=O)c2ccc(Cl)c(S(=O)(=O)N3CCc4ccccc4C3)c2)cn1	-1.9	45*	-3.3	-2
Cc1c(C(=O)N2CCN(c3ccccc3F)CC2)sc2nc(-c3ccccc3)cn12	-1.5	35*	-0.61	-3
SMILES	PTK2B oligo ant	PostGolgi ctrl	Cav32 inh	PostGolgi yeast
CCCn1c(NCc2c[nH]c3ccccc23)nc2ccccc21	0.35	0	-5.9*	-4
Cc1nnc2c(Oc3ccccc3)nc3ccccc3n12	-0.16	5	0.87	-10
CN1C(=O)CC(N2CCN(c3ccc(Cl)c(Cl)c3)CC2)C1=O (configuration not stated)	0.05	15	-0.1	4
Cc1ccc(-c2cc(C(F)F)n3ncc(C(=O)N4CCN(c5cccc(C)c5C)CC4)c3n2)cc1	-0.79	10	-3.1	24
OC(CN(c1ccccc1)c1ccccc1)Cn1cnc2ccccc21 (configuration not stated)	-0.66	32*	-5*	-1
Nc1nonc1C(=O)NCCNCc1cc(Br)ccc1OCc1ccccc1F	0.69	7	-6.9*	3
N#Cc1cc(C#N)c(N2CCN(c3cccc(Cl)n3)CC2)nc1N	-0.62	58*	-1.7	1
Cc1ccccc1C(=O)NNC(=S)NC(=O)c1ccc(Cl)cc1Cl	0.89	21	-4*	7
CC1CCCC(C)N1CCNC(=O)C1CCN(S(=O)(=O)N2CCCCC2)CC1 (configuration not stated)	1.2	18	-1.8	1
